What all share (assay): DAPPL (digital affinity profiling via proximity ligation, sequencing); 10 mM Tris-HCl pH 7.5, 50 mM NaCl, 1 mM DTT, 4% glycerol, room temperature, 30 min; GST-TFs on glutathione beads, 16-mer random dsDNA library, 0.1% formaldehyde crosslink after washing; high values mean tight binding
The target in one assay is T1, FLI1 (Homo sapiens, UniProt Q01543 1-452).
T1 sequence: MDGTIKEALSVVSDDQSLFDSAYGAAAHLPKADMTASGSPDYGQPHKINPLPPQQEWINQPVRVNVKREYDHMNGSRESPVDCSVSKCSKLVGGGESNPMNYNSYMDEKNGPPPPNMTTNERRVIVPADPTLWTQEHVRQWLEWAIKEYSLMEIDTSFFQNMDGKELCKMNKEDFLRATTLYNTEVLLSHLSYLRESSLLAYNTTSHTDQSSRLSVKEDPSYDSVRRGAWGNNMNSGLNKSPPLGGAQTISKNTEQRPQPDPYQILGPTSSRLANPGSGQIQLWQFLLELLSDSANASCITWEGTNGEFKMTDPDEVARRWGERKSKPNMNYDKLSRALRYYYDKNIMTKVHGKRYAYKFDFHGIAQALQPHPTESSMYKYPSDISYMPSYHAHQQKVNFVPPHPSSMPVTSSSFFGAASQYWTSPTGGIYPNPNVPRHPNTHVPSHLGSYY
The note with it: protein: recombinant; tags: N-terminal GST; dsDNA, one strand shown. Put shortly: (§1)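 Human transcription factors were made in yeast as GST fusions, captured on glutathione beads and barcoded with DNA. With a tag-only sample included, the pool was incubated with 200 nmole of a random double-stranded 16-mer DNA library in Tris/NaCl/DTT/glycerol buffer at room temperature for 30 min, then crosslinked with 0.1% formaldehyde after washing, ligated by proximity, amplified and sequenced. For binding signal, each hexamer's read frequency for a factor is divided by its frequency for the tag-only sample.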

The target of another assay is T2, ELK1 (Homo sapiens, UniProt P19419 1-428).
T2 sequence: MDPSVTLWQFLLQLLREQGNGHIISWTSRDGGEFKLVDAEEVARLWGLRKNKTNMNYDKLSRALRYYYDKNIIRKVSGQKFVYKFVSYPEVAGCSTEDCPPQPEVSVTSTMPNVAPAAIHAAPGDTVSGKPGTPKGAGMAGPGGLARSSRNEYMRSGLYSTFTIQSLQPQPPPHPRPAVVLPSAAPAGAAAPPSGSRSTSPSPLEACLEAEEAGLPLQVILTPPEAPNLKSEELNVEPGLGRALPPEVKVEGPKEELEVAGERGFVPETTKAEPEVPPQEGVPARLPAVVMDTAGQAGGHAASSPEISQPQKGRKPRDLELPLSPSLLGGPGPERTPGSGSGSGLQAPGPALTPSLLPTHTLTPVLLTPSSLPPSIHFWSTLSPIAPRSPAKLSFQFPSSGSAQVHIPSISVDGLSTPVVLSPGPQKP
The note with it: protein: recombinant; tags: N-terminal GST; dsDNA, one strand shown. Put shortly:
as §1

The target of the next assay is T3, GABPA (Homo sapiens, UniProt Q06546 1-454).
T3 sequence: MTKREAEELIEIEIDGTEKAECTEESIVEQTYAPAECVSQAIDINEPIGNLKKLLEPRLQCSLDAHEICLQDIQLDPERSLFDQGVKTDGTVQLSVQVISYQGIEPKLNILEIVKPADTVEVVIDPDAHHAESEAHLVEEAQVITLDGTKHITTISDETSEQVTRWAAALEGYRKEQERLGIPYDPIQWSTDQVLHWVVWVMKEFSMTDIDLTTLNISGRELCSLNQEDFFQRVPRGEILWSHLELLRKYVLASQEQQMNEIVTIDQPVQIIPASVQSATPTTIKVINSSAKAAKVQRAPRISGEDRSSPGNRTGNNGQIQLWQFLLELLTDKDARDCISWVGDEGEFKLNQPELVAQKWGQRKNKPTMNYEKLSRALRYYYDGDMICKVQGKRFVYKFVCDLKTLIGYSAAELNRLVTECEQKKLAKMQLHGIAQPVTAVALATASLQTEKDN
The note with it: protein: recombinant; tags: N-terminal GST; dsDNA, one strand shown. Put shortly:
as §1

The target in the next assay is T4, ERG (Homo sapiens, UniProt P11308 1-479).
T4 sequence: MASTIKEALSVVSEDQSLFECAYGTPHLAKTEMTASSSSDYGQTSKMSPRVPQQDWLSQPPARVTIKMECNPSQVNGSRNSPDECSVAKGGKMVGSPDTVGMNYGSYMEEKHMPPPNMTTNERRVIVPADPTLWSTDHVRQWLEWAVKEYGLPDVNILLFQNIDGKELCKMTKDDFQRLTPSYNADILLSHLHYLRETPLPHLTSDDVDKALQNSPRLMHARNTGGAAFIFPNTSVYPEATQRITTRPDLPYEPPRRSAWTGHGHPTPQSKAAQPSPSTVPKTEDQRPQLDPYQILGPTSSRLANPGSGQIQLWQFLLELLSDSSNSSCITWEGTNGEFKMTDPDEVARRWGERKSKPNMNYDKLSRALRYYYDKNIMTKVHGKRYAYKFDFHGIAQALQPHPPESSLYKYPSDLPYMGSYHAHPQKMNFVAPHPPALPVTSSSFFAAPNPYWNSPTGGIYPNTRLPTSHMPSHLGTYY
The note with it: protein: recombinant; tags: N-terminal GST; dsDNA, one strand shown. Put shortly:
as §1

A further assay has as its target ELF1 (Homo sapiens, UniProt P32519 1-619). The note with it: protein: recombinant; tags: N-terminal GST; dsDNA, one strand shown. The essentials: as §1
In a further assay the target is T5, EHF (Homo sapiens, UniProt Q9NZC4 1-300).
T5 sequence: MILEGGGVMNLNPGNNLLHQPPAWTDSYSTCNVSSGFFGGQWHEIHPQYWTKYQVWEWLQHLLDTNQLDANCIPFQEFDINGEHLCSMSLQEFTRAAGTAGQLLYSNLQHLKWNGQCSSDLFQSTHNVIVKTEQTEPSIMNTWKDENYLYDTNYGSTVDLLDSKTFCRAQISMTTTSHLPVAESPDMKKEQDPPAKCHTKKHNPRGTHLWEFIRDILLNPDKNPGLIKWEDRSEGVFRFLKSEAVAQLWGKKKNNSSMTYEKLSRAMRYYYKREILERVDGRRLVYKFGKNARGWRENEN
The note with it: protein: recombinant; tags: N-terminal GST; dsDNA, one strand shown. Put shortly:
as §1

The next assay has as its target SPI1 (Homo sapiens, UniProt P17947 1-270). The note with it: protein: recombinant; tags: N-terminal GST; dsDNA, one strand shown. Put shortly:
as §1

Another assay addresses SPIB (Homo sapiens, UniProt Q01892 1-262). The settings on record: protein: recombinant; tags: N-terminal GST; dsDNA, one strand shown. Put shortly:
as §1

A further assay has as its target T6, ELK3 (Homo sapiens, UniProt P41970 1-407).
T6 sequence: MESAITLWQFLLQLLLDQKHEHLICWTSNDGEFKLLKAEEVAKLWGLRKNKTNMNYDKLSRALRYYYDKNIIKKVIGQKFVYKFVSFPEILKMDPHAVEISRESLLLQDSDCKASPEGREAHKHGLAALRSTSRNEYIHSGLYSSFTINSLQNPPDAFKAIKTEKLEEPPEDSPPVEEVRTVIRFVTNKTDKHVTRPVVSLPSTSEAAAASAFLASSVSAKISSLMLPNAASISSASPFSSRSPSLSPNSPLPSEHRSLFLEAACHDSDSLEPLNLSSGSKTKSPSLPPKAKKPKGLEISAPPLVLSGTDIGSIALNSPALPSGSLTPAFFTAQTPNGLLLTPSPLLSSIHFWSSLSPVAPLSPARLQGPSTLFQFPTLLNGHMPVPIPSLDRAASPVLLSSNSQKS
The note with it: protein: recombinant; tags: N-terminal GST; dsDNA, one strand shown. Put shortly:
as §1

The next assay has as its target T7, FEV (Homo sapiens, UniProt Q99581 1-238).
T7 sequence: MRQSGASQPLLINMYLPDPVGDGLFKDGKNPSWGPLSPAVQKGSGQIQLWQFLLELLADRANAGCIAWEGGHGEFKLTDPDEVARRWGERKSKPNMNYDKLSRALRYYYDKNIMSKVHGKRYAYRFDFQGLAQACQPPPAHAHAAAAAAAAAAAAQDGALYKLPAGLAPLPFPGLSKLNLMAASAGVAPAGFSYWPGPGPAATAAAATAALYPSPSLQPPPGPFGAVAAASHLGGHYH
The settings on record: protein: recombinant; tags: N-terminal GST; dsDNA, one strand shown. Put shortly: as §1

The next assay has as its target ETV5 (Homo sapiens, UniProt P41161 1-510). The settings on record: protein: recombinant; tags: N-terminal GST; dsDNA, one strand shown. The essentials:
as §1

The target of another assay is HSF1 (Homo sapiens, UniProt Q00613 1-529). The settings on record: protein: recombinant; tags: N-terminal GST; chain copies: 3; dsDNA, one strand shown. The essentials: as §1
Sequence of HSF1 (Q00613 whole entry): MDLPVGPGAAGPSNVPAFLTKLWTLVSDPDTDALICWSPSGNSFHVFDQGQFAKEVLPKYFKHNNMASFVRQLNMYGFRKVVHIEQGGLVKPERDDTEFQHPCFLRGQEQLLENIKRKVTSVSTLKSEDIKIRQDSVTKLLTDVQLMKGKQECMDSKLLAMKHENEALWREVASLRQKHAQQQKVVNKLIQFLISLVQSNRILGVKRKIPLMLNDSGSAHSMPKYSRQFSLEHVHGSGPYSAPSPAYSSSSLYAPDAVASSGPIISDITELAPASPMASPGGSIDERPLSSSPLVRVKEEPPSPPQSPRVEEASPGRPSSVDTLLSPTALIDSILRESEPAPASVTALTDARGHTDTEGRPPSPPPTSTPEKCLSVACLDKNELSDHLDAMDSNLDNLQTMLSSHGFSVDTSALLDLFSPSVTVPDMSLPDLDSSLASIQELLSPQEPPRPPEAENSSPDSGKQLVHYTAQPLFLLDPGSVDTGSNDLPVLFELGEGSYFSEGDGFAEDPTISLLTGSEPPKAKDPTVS
In a further assay the target is T8, SPIC (Homo sapiens, UniProt Q8N5J4 1-248).
T8 sequence: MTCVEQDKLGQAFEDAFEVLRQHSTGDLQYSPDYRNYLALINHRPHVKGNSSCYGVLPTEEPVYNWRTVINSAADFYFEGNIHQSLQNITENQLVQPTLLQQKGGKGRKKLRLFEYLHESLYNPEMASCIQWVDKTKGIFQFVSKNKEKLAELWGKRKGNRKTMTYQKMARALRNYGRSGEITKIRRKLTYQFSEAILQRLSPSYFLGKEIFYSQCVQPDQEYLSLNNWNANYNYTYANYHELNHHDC
The settings on record: protein: recombinant; tags: N-terminal GST; dsDNA, one strand shown. Put shortly: as §1

In another assay the target is ELF4 (Homo sapiens, UniProt Q99607 1-663). The note with it: protein: recombinant; tags: N-terminal GST; dsDNA, one strand shown. The essentials: as §1
Sequence of ELF4 (Q99607 whole entry): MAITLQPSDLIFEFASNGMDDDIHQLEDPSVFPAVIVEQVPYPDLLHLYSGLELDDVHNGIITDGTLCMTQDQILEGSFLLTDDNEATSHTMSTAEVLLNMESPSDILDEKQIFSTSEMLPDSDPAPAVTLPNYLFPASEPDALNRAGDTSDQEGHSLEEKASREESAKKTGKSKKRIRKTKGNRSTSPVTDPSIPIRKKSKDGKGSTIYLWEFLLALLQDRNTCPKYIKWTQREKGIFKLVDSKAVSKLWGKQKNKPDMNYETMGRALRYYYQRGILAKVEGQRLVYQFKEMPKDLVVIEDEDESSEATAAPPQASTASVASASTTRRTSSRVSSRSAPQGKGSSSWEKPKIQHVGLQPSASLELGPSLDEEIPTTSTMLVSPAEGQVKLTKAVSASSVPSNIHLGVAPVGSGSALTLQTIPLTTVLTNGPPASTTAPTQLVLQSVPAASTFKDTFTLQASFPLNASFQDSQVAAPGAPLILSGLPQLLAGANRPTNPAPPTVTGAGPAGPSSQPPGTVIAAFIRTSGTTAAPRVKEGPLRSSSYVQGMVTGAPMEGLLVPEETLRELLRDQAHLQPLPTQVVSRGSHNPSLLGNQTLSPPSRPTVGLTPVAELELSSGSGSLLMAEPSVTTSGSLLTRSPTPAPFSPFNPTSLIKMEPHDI
The target in the next assay is T9, ELK4 (Homo sapiens, UniProt P28324-2 1-405).
T9 sequence: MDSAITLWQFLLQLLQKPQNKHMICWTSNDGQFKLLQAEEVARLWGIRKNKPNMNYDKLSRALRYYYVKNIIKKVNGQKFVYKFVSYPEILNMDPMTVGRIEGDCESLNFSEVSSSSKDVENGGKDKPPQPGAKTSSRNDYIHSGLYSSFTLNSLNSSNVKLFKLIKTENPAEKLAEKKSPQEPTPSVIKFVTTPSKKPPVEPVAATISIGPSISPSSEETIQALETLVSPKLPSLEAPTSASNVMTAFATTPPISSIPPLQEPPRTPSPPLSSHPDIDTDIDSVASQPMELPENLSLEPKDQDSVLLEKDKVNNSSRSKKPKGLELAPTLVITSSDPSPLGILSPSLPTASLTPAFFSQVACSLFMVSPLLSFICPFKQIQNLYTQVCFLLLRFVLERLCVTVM
The settings on record: protein: recombinant; tags: N-terminal GST; dsDNA, one strand shown. Put shortly:
as §1

A further assay concerns the target T10, ETV2 (Homo sapiens, UniProt O00321 1-342).
T10 sequence: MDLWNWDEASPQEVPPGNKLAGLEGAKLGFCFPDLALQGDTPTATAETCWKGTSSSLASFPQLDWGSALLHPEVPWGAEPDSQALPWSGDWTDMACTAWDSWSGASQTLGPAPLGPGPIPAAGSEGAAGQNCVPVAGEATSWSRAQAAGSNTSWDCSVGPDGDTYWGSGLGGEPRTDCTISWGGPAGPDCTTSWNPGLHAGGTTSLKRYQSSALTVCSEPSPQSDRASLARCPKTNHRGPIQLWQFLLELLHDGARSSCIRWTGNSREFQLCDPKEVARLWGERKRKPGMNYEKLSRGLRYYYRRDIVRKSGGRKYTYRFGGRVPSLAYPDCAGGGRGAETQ
The note with it: protein: recombinant; tags: N-terminal GST; dsDNA, one strand shown. Put shortly:
as §1

The target of the next assay is T11, ELF3 (Homo sapiens, UniProt P78545 1-371).
T11 sequence: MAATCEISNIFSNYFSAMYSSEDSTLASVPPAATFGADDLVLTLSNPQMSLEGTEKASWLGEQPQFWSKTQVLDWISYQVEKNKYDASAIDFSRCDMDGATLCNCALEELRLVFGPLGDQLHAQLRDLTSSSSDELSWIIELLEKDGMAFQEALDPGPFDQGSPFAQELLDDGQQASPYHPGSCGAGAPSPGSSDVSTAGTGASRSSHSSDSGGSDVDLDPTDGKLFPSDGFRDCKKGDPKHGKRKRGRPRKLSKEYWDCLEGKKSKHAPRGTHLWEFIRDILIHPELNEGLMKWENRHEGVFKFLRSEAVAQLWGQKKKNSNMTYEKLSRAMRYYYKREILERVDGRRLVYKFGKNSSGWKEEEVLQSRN
The note with it: protein: recombinant; tags: N-terminal GST; dsDNA, one strand shown. Put shortly: as §1

In the next assay the target is ETV1 (Homo sapiens, UniProt P50549 1-477). The settings on record: protein: recombinant; tags: N-terminal GST; dsDNA, one strand shown. The essentials:
as §1

Sequence of ELF1 (P32519 whole entry): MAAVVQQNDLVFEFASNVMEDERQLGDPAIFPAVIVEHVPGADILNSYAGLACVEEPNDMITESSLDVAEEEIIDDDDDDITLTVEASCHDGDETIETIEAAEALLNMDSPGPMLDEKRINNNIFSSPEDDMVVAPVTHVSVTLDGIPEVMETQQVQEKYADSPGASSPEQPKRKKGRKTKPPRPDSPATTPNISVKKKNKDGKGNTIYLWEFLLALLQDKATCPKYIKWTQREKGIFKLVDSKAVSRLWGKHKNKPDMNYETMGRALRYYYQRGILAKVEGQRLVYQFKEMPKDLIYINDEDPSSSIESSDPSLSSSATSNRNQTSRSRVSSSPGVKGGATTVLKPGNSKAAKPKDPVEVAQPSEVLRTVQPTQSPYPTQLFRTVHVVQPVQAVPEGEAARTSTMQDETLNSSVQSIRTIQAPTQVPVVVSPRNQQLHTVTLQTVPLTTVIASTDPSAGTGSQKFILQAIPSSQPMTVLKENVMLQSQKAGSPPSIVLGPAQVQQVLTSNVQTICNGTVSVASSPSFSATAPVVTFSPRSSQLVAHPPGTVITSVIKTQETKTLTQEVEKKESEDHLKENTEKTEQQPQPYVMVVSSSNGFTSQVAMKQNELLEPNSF
Sequence of ETV5 (P41161 whole entry): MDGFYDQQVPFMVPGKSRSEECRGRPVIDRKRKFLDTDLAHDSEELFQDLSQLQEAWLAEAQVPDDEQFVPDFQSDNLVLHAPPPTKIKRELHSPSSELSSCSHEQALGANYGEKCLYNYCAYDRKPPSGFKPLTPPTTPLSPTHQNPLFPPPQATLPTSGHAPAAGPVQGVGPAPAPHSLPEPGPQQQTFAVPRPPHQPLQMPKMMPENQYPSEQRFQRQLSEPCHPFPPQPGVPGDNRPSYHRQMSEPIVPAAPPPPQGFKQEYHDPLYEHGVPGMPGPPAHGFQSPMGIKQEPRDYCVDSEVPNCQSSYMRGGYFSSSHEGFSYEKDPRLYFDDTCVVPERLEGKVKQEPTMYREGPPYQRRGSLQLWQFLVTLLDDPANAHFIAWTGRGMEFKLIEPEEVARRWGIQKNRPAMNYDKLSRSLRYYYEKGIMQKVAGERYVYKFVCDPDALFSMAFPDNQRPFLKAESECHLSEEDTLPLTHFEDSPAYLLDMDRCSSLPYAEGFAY
Sequence of SPIB (Q01892 whole entry): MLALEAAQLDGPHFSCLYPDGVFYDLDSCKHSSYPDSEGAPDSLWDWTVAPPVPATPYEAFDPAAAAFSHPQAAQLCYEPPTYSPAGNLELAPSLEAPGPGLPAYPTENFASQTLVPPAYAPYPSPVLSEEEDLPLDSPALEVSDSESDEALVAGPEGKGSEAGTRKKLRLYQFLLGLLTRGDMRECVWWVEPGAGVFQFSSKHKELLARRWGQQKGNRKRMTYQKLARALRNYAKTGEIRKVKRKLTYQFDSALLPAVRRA
Sequence of ETV1 (P50549 whole entry): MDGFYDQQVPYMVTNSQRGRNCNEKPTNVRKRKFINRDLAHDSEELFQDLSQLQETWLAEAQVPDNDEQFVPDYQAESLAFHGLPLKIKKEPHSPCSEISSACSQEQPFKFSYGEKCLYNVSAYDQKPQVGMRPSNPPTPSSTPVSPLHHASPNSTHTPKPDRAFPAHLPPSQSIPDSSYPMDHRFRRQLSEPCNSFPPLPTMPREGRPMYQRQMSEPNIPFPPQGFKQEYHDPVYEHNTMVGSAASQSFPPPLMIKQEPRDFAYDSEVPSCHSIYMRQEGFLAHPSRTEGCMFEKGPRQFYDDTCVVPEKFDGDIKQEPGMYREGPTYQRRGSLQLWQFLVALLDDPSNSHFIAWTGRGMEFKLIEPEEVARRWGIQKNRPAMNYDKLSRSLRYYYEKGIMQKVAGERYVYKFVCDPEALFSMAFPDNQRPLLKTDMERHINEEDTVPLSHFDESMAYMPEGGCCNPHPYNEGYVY

Turning to TGTACC, the binding signal in the assay with FLI1 is 1.42 fold enrichment (6-mer frequency, TF over GST control); with ELK1, 1.36 fold enrichment (6-mer frequency, TF over GST control); with GABPA, 1.29 fold enrichment (6-mer frequency, TF over GST control); with ERG, 1.26 fold enrichment (6-mer frequency, TF over GST control); with ELF1, 1.34 fold enrichment (6-mer frequency, TF over GST control); in the assay with EHF, 1.35 fold enrichment (6-mer frequency, TF over GST control). For the same sequence, the binding signal is 1.33 fold enrichment (6-mer frequency, TF over GST control) in the assay with SPI1; 1.22 fold enrichment (6-mer frequency, TF over GST control) with SPIB; 1.28 fold enrichment (6-mer frequency, TF over GST control) in the assay with ELK3; 1.38 fold enrichment (6-mer frequency, TF over GST control) with FEV; 1.4 fold enrichment (6-mer frequency, TF over GST control) with ETV5; 1.03 fold enrichment (6-mer frequency, TF over GST control) with HSF1. For the same sequence, the binding signal with SPIC was 1.39 fold enrichment (6-mer frequency, TF over GST control); with ELF4, 1.26 fold enrichment (6-mer frequency, TF over GST control); with ELK4, 1.39 fold enrichment (6-mer frequency, TF over GST control); with ETV2, 1.35 fold enrichment (6-mer frequency, TF over GST control); with ELF3, 1.38 fold enrichment (6-mer frequency, TF over GST control); in the assay with ETV1, 1.37 fold enrichment (6-mer frequency, TF over GST control).
